Results as given in the supplement of paper PMC9117331.
Structures can show the parent of a compound that is named as a salt.

Legend:
Conditions in all cases: 0.5 µM; time after treatment 48 h; PC9 signalome
PC9 [1] = assay: AKT reporter activity score (signed KS statistic vs DMSO) (signed KS statistic (-1 to 1)); higher = stronger activation of the pathway reporter relative to DMSO
PC9 [2] = assay: RAR reporter activity score (signed KS statistic vs DMSO) (signed KS statistic (-1 to 1)); higher = stronger activation of the pathway reporter relative to DMSO
PC9 [3] = assay: PKC reporter activity score (signed KS statistic vs DMSO) (signed KS statistic (-1 to 1)); higher = stronger activation of the pathway reporter relative to DMSO
PC9 [4] = assay: PKA reporter activity score (signed KS statistic vs DMSO) (signed KS statistic (-1 to 1)); higher = stronger activation of the pathway reporter relative to DMSO
PC9 [5] = assay: p38 reporter activity score (signed KS statistic vs DMSO) (signed KS statistic (-1 to 1)); higher = stronger activation of the pathway reporter relative to DMSO
PC9 [6] = assay: HIF reporter activity score (signed KS statistic vs DMSO) (signed KS statistic (-1 to 1)); higher = stronger activation of the pathway reporter relative to DMSO
PC9 [7] = assay: ERK reporter activity score (signed KS statistic vs DMSO) (signed KS statistic (-1 to 1)); higher = stronger activation of the pathway reporter relative to DMSO
PC9 [8] = assay: JNK reporter activity score (signed KS statistic vs DMSO) (signed KS statistic (-1 to 1)); higher = stronger activation of the pathway reporter relative to DMSO
PC9 [9] = assay: WNT reporter activity score (signed KS statistic vs DMSO) (signed KS statistic (-1 to 1)); higher = stronger activation of the pathway reporter relative to DMSO
PC9 [10] = assay: NFkB reporter activity score (signed KS statistic vs DMSO) (signed KS statistic (-1 to 1)); higher = stronger activation of the pathway reporter relative to DMSO
PC9 [11] = assay: YAP/TAZ reporter activity score (signed KS statistic vs DMSO) (signed KS statistic (-1 to 1)); higher = stronger activation of the pathway reporter relative to DMSO

SMILES | AKT reporter activity score (PC9 [1]) | RAR reporter activity score (PC9 [2]) | PKC reporter activity score (PC9 [3]) | PKA reporter activity score (PC9 [4]) | p38 reporter activity score (PC9 [5]) | HIF reporter activity score (PC9 [6]) | ERK reporter activity score (PC9 [7]) | JNK reporter activity score (PC9 [8]) | WNT reporter activity score (PC9 [9]) | NFkB reporter activity score (PC9 [10]) | YAP/TAZ reporter activity score (PC9 [11])
CO[C@H]1C[C@@H]2CC[C@@H](C)[C@@](O)(O2)C(=O)C(=O)N2CCCC[C@H]2C(=O)O[C@H]([C@H](C)C[C@@H]2CC[C@@H](OP(C)(C)=O)[C@H](OC)C2)CC(=O)[C@H](C)/C=C(\C)[C@@H](O)[C@@H](OC)C(=O)[C@H](C)C[C@H](C)/C=C/C=C/C=C/1C [Deforolimus (MK-8669)] | 0.241 | -0.292 | -0.044 | 0.262 | 0.178 | -0.232 | 0.0405 | -0.0745 | 0.0613 | 0.151 | 0.142
Cc1ccc([N+](=O)[O-])cc1S(=O)(=O)N(C)/N=C/c1cnc2ccc(Br)cn12 | -0.252 | 0.101 | 0.105 | -0.347 | -0.118 | 0.178 | -0.147 | 0.157 | 0.207 | 0.0772 | 0.169
Cc1c(NC(=O)OC[C@@H]2COCCN2)cn2ncnc(Nc3ccc4c(cnn4Cc4cccc(F)c4)c3)c12 | -0.228 | 0.182 | 0.0831 | 0.0553 | -0.0763 | -0.136 | -0.29 | -0.0881 | 0.0831 | 0.0753 | 0.0967
CN1CC[C@H](c2c(O)cc(O)c3c(=O)cc(-c4ccccc4Cl)oc23)[C@H](O)C1 [Flavopiridol hydrochloride] | – | – | – | -0.608 | -0.475 | 0.353 | -0.633 | -0.208 | 0.153 | 0.123 | 0.371
COc1ccc(-c2ccc3c(N4CCOC[C@@H]4C)nc(N4CCOC[C@@H]4C)nc3n2)cc1CO | -0.0864 | -0.11 | 0.0766 | – | -0.297 | -0.151 | -0.211 | -0.189 | 0.13 | 0.178 | 0.166
CC(C)CC(=O)Nc1n[nH]c2c1CN(C(=O)C1CCN(C)CC1)C2(C)C | -0.35 | 0.417 | – | -0.15 | -0.296 | 0.227 | -0.107 | -0.179 | 0.117 | 0.167 | 0.244
O=C(NOC[C@H](O)CO)c1ccc(F)c(F)c1Nc1ccc(I)cc1F | 0.136 | 0.142 | 0.094 | -0.18 | -0.265 | -0.129 | -0.452 | 0.303 | 0.0484 | 0.228 | 0.42
CC(C)n1nc(-c2ccc3oc(N)nc3c2)c2c(N)ncnc21 | -0.075 | 0.0862 | 0.0627 | 0.217 | -0.392 | -0.124 | -0.188 | -0.194 | 0.164 | 0.0979 | 0.144
C=CC(=O)Nc1cccc(Sc2nc(Nc3ccc(N4CCN(C)CC4)cc3)ncc2Cl)c1 | -0.364 | 0.467 | 0.0576 | -0.418 | -0.318 | 0.106 | -0.698 | 0.15 | 0.172 | 0.174 | 0.338
C=CC(=O)Nc1cccc(Oc2nc(Nc3ccc(N4CCN(C)CC4)cc3)ncc2Cl)c1 | – | 0.418 | 0.125 | – | -0.271 | 0.164 | -0.662 | 0.152 | 0.124 | 0.166 | 0.333
C=CC(=O)Nc1ccc2ncnc(Nc3cccc(Br)c3)c2c1 | – | – | – | – | -0.268 | 0.234 | -0.724 | – | – | – | 0.467
COc1ccc(-c2ccc3c(N4CCOCC4)nc(N4C[C@@H](C)O[C@@H](C)C4)nc3n2)cc1CO | -0.124 | -0.302 | -0.0717 | -0.114 | -0.0964 | -0.246 | 0.079 | 0.0459 | 0.0519 | 0.0599 | -0.085
CC(C)n1nc(-c2cc3cc(O)ccc3[nH]2)c2c(N)ncnc21 | -0.0564 | -0.222 | -0.0669 | 0.116 | 0.0578 | -0.329 | -0.108 | -0.0693 | 0.0845 | 0.195 | 0.186
C[C@@H](Oc1cc(-n2cnc3ccc(CN4CCN(C)CC4)cc32)sc1C(N)=O)c1ccccc1C(F)(F)F | -0.183 | 0.399 | – | 0.141 | 0.183 | 0.347 | -0.139 | 0.0494 | 0.141 | 0.0742 | –
Cc1ccc(C(=O)N(CCCN)[C@@H](c2oc3cc(Cl)ccc3c(=O)c2Cc2ccccc2)C(C)C)cc1 | – | – | 0.176 | – | -0.278 | 0.473 | -0.378 | -0.131 | – | 0.169 | –
COc1cccc2c1C(=O)c1c(O)c3c(c(O)c1C2=O)C[C@@](O)(C(C)=O)C[C@@H]3O[C@H]1C[C@H](N)[C@H](O)[C@H](C)O1 [Daunorubicin HCl (Daunomycin HCl)] | – | – | – | – | -0.245 | – | -0.431 | 0.068 | 0.915 | 0.693 | –
COc1ccc(-c2cc3c(C)nc(N)nc3n([C@H]3CC[C@H](OCCO)CC3)c2=O)cn1 | -0.424 | 0.107 | -0.0883 | -0.172 | -0.364 | -0.153 | 0.0981 | -0.166 | 0.0844 | -0.0647 | 0.155
C=CC(=O)N1CCC[C@@H](n2nc(-c3ccc(Oc4ccccc4)cc3)c3c(N)ncnc32)C1 | -0.461 | 0.562 | – | – | -0.409 | 0.169 | -0.667 | -0.17 | 0.283 | – | 0.322
Cc1[nH]nc2ccc(-c3cncc(OC[C@@H](N)Cc4ccccc4)c3)cc12 | -0.173 | -0.385 | -0.0808 | -0.173 | 0.056 | -0.128 | -0.166 | 0.272 | 0.113 | – | -0.247
CCN1CCN(Cc2ccc(-c3cc4c(N[C@H](C)c5ccccc5)ncnc4[nH]3)cc2)CC1 | -0.376 | 0.505 | – | -0.379 | -0.36 | 0.189 | -0.726 | 0.193 | 0.184 | 0.161 | 0.381
Nc1ncnc2c1c(-c1cnc3[nH]ccc3c1)nn2C1CCCC1 | -0.463 | 0.646 | 0.116 | – | -0.374 | 0.183 | -0.379 | -0.111 | 0.0862 | 0.128 | 0.258
CN(C)C/C=C/C(=O)Nc1cc2c(Nc3ccc(F)c(Cl)c3)ncnc2cc1O[C@H]1CCOC1 [Afatinib (BIBW2992)] | -0.37 | – | 0.191 | – | 0.229 | 0.0949 | -0.615 | 0.173 | 0.34 | 0.208 | 0.397
